Molecules are shown by their SMILES.

Experiment [1] concerns Vero E6 infected with SARS-CoV-2. The experiment is described as follows: morphology score (similarity to uninfected cells); higher = more like uninfected cells. The note with it: 24 h.
The test system is the same in experiment [2]. Briefly: SARS-CoV-2 infection rate relative to infected DMSO; higher = more infection, active = 60 or less. The note with it: 24 h.

On to `O=C(O)c1cc(=O)c2c(OCC(O)COc3cccc4oc(C(=O)O)cc(=O)c34)cccc2o1` [cromoglicic-acid] (10 µM), for which the morphology score in experiment [1] came to 0.204. Moreover, the SARS-CoV-2 infection rate in experiment [2] was 87% (inactive).

Consider `CCOC(=O)C1=C(N)Oc2ccc(Br)cc2C1C(C#N)C(=O)OCC` (stereo not drawn) (10 µM), for which the morphology score in experiment [1] was found to be 0.0924. Further, the SARS-CoV-2 infection rate in experiment [2] is 108% (inactive).

Turning to `CC(C)(N)C(=O)N[C@H](COCc1ccccc1)C(=O)N1CCC2(CC1)CN(S(C)(=O)=O)c1ccccc12` [ibutamoren] (10 µM), in experiment [1], the morphology score was -0.0834. Also, in experiment [2], the SARS-CoV-2 infection rate is 108% (inactive).

`O=c1cc(-c2cccc3c2Sc2ccccc2S3)oc(N2CCOCC2)c1` (10 µM) registered a morphology score in experiment [1] of 0.284. In experiment [2], the SARS-CoV-2 infection rate was 83% (inactive).

(Values after the supplement of paper PMC13380429.)
